Screening data as filed in PubChem.
Hits are enriched below; roughly 21% of the tested compounds scored in any of these assays.
MRP resist rev = reversal of MRP1-mediated doxorubicin resistance, primary screen, H69AR cells, doxorubicin co-treatment | H69AR cells + 2 uM doxorubicin, CellTiter-Glo, 72 h | differential viability (reversal), % at 10 µM | 85,000 tested, 0.04% active;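 active = viability drop by adding the cancer drug above about 55%, with treated viability meeting a 40% cutoff, limit read from the data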;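 also: viability without doxorubicin minus viability with 2 µM doxorubicin for each compound; larger differential means the compound sensitizes cells more to doxorubicin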
CYP2C9 inh = blockers of cytochrome P450 2C9 activity – biochemical, luminescence, ADME assay, primary screen; P11712; CYP2C9 Supersomes, luciferin-H conversion; inhibition, % at 5 µM; 96,000 tested, 20% active;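 active = blocking of liver enzyme CYP2C9 beyond about 50% at 5 µM, limit read from the data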
CYP2C9 act = human CYP2C9 activators, primary screen, biochemical, luminescence; AID 1024, 2008; 96,000 tested, 1.4% active; activation factor at 5 µM; recombinant CYP2C9, luciferin-H conversion; active compounds read high; factor 1 = untreated enzyme, 0 = blocked; Cytochrome P450 2C9 (Homo sapiens), P11712;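 active = activation factor of 2 or more for CYP2C9 at a 5 µM dose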;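 also: 0 = sulfaphenazole-blocked wells and 1 = vehicle-only wells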
CYP2C19 activ = human CYP2C19 activators, primary screen, biochemical, luminescence. activation factor at 5 µM. AID 1025, 2008. Cytochrome P450 2C19 (Homo sapiens), P33261. recombinant CYP2C19, luciferin-H EGE luminescence; active compounds read high; 0 = fully inhibited enzyme, 1 = untreated enzyme. 96,000 tested, under 10 active;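 active = activation factor of at least 2 at 5 µM in the primary screen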;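 also: 0 = wells with 2.5 mM tranylcypromine and 1 = vehicle-only wells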
Target sequence (P33261 whole entry, looked up): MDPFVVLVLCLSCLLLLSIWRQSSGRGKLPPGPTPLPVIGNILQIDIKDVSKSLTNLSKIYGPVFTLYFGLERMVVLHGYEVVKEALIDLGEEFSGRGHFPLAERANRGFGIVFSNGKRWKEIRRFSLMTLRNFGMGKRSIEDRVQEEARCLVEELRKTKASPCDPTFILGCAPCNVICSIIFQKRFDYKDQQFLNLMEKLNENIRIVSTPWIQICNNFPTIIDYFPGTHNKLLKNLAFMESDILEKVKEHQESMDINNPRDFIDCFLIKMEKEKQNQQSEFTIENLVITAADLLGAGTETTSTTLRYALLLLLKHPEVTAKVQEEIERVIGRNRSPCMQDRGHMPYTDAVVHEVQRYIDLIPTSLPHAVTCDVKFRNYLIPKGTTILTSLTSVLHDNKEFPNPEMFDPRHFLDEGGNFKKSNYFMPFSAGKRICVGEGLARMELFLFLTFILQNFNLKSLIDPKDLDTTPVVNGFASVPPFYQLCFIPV
CYP2C19 inh = blockers of cytochrome P450 2C19 activity – biochemical, luminescence, ADME assay, primary screen. 96,000 tested, 21% active. P33261. CYP2C19 Supersomes, luciferin-H EGE luminescence, 30 min. inhibition, % at 5 µM;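 active = CYP2C19 inhibition above a set limit at 5 µM in the primary screen, cut at about 50% in these data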;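 also: plate controls were negative control wells for no effect and 2.5 mM tranylcypromine positive control for full effect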
MRP1 act = H69AR viability gain despite doxorubicin, primary screen, MRP-1 activator project, H69AR cells, CellTiter-Glo. viability rescue. viability increase, % at 10 µM. 140,000 tested, 0.61% active. AID 799, 2007;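 active = viability gain under doxorubicin at or above a set limit, the compound median plus 3 SD, cut at about 4.7% in these data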;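 also: MRP-1 overexpressing cells given doxorubicin 25 µM after compound pretreatment; 18-22 h compound pretreatment then 72 h with doxorubicin before readout; 0% = doxorubicin-only wells and 100% = vehicle-treated cells without doxorubicin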
Numbers without * were called inactive.

Screening CCc1ccc(N2C(=O)CC(NNc3nc4ccccc4s3)C2=O)cc1 (configuration not stated) returned MRP1 act -1.
CC(C)(C)c1cn(-c2ccccc2)c(=S)[nH]1 was read as CYP2C9 inh 9, CYP2C9 act 0.9, CYP2C19 activ 0.6, CYP2C19 inh 45 and MRP1 act -2.
`CN(CCC#N)C(=O)CSc1ncnc2sc(-c3ccccc3)cc12` gave MRP resist rev -2, CYP2C9 inh 50*, CYP2C9 act 0.5, CYP2C19 activ 0.6, CYP2C19 inh 40 and MRP1 act -2.
O=C(CSc1nnc(-c2c[nH]c3ccccc23)o1)N1c2ccccc2CCc2ccccc21 was read as MRP resist rev 0, CYP2C9 inh 92*, CYP2C9 act 0.1, CYP2C19 activ 0.2, CYP2C19 inh 79* and MRP1 act -1.
`Cc1ccc(CSCC(Nc2ccc(C(=O)O)cc2[N+](=O)[O-])C(=O)O)cc1` (configuration not stated) gave MRP resist rev 1, CYP2C9 inh 94*, CYP2C9 act 0.1, CYP2C19 activ 1.1, CYP2C19 inh -14 and MRP1 act 1.
For Cc1ccnc(NS(=O)(=O)c2ccc(NC(=O)c3ccc(S(=O)(=O)N4CC(C)OC(C)C4)cc3)cc2)n1 (configuration not stated) the results were MRP1 act 0.
Screening CC1CC(C)CN(S(=O)(=O)c2cc(C(=O)O)c(Cl)s2)C1 (configuration not stated) returned MRP1 act -3.
Screening Cc1c(C(N)=O)sc2ncn(CC(=O)OC(C)C)c(=O)c12 returned MRP resist rev 10, CYP2C9 inh 8, CYP2C9 act 0.9, CYP2C19 activ 1, CYP2C19 inh 4 and MRP1 act -2.
For CCc1nnc(NC(=O)c2ccc(S(=O)(=O)N(CCOC)CCOC)cc2)o1 the results were MRP resist rev -16, CYP2C9 inh 14, CYP2C9 act 0.9, CYP2C19 activ 0.9, CYP2C19 inh 9 and MRP1 act -1.
For CCOC(=O)c1sc(NS(=O)(=O)c2ccccc2)nc1C the results were MRP resist rev 19, CYP2C9 inh 81*, CYP2C9 act 0.2, CYP2C19 activ 0.7, CYP2C19 inh 28 and MRP1 act -2.
Cc1cc(C)nc(N(C#N)CCOc2ccccc2)n1 was read as MRP resist rev 11, CYP2C9 inh -52, CYP2C9 act 1.5, CYP2C19 activ 0.6, CYP2C19 inh 44 and MRP1 act 0.
For COC(=O)c1c(C)[nH]c(C(=O)CSc2ccc(Cl)cc2)c1C the results were MRP resist rev 12, CYP2C9 inh 68*, CYP2C9 act 0.3, CYP2C19 activ 0.7, CYP2C19 inh 27 and MRP1 act -1.
For O=S(=O)(/C=C/c1ccccc1)N1CCN(c2cccc(Cl)c2)CC1 the results were MRP resist rev -6, CYP2C9 inh 76*, CYP2C9 act 0.2, CYP2C19 activ 0.1, CYP2C19 inh 93* and MRP1 act -3.
`COc1ccc(C(=O)CSc2nnc(COc3ccc(C#N)cc3)n2-c2ccccc2)cc1` gave CYP2C9 inh -11, CYP2C9 act 1.1, CYP2C19 activ 1.1, CYP2C19 inh -14 and MRP1 act -3.
Screening CCOc1ccc(C(=O)NCc2cccnc2)cc1 returned MRP resist rev -2, CYP2C9 inh 8, CYP2C9 act 0.9, CYP2C19 activ 0.6, CYP2C19 inh 44 and MRP1 act -1.
`COc1c(C)cc(Br)cc1C(=O)Nc1cccc(NC(=O)c2ccco2)c1` gave CYP2C9 inh 83*, CYP2C9 act 0.2, CYP2C19 activ 0, CYP2C19 inh 97* and MRP1 act -4.
Screening CC(NC(=O)OCc1ccccc1)C(=O)N1CC(O)CC1C(=O)O (configuration not stated) returned MRP resist rev -9, CYP2C9 inh -16, CYP2C9 act 1.2, CYP2C19 activ 1.2, CYP2C19 inh -16 and MRP1 act 1.
CN(C)C(C(=O)NC1CCCCC1)c1ccc(Cl)cc1 (configuration not stated) was read as MRP resist rev 18, CYP2C9 inh 29, CYP2C9 act 0.7, CYP2C19 activ 0.4, CYP2C19 inh 56* and MRP1 act -2.
